Screens deposited in PubChem BioAssay by National Center for Advancing Translational Sciences (NCATS).
Only some compounds are listed: those with a hit (about 19% of all), similar ones and a draw of the others.
DT40 TDP1 CPT – growth inhibition of DT40 Tdp1-/-;hTDP1 cells with camptothecin (screen for TDP1 inhibitors); Potency, µM (doses to about 46.2 µM), for inactives: at the top dose activity change, negative = growth inhibition, actives largely listed as inhibitors; AID 686979; chicken DT40 Tdp1-/-;hTDP1 cells + 20 nM CPT, ATP luminescence, 48 h; 420,000 compounds, 12% hits; further: potency means the concentration at half of the fitted maximal effect; nearly all actives have a fitted effect of over 55% in size
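Chicken DT40 Tdp1-/- cells stably complemented with human TDP1 were seeded at 400 cells/well in medium containing 20 nM camptothecin, exposed to pin-transferred compounds, and grown at 37 °C for at least 48 hr. Viability was read as ATP luminescence.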
DT40 TDP1 no CPT – qHTS for Inhibitors of human tyrosyl-DNA phosphodiesterase 1 (TDP1): qHTS in cells in absence of CPT; 420,000 compounds, 15% hits; Potency, µM (titrated, usually from 46.2 µM), inactives show at the highest dose activity change, negative = growth inhibition, usual class: inhibitors; AID 686978, 2013; DT40 Tdp1-/- hTDP1 cells, no CPT, ATP luminescence, 48 h; further: potency means the concentration at half of the fitted maximal effect; nearly all actives have a fitted effect of over 55% in size
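No-CPT arm: Tdp1-/-;hTDP1 DT40 cells (400/well) plus compounds, incubated ≥48 hr at 37 °C. Readout CellTiter-Glo luminescence.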
IL-1B inflam inh – inflammasome signaling inhibition, IL-1 beta readout; 360,000 compounds, 4.7% hits; activity change, % at 57.5 µM; THP-1 LPS/ATP IL-1B secretion, AlphaLISA, 16 h; stronger effect = lower value; AID 743279; in the data active means activity change below about -50%; inconclusive means mostly about -30% to -49%
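Secreted IL-1B measured by AlphaLISA bead assay after 16 h compound exposure of THP-1 cells; compounds (final up to 57.5 uM) added 1 h before LPS (250 ng/mL) and ATP (1.25 mM) stimulation; lower signal means less secretion.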
HT1080NT lethal – kills 2HG-producing HT-1080-NT fibrosarcoma cells; 360,000 compounds, 1.6% hits; HT-1080-NT fibrosarcoma viability, CellTiter-Glo ATP luminescence, 48 h; Potency, µM (series often up to 46.1 µM), for the others: at the highest dose activity, negative = less viability, most hits filed as cytotoxic; AID 686970;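 further: NT is the 2HG producing partner of a matched IDH1 knockdown line; potency means the concentration at half of the fitted maximal effect; 0% = DMSO-treated cells and -100% = media-only wells without cells; nearly all actives have a fitted effect of over 55% in size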
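Viability of the 2HG-overproducing fibrosarcoma line after 48 hours of compound exposure at 37 degrees C was determined by luminescence with CellTiter-Glo, and concentration-effect curves were then fitted and categorized.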
HT1080 IDH1KD tx – HT-1080 IDH1 knockdown cell toxicity (counter line); 360,000 compounds, 2% hits; Potency, µM (doses to about 46.1 µM), for inactives: at the top dose activity, negative = toxicity, hits mostly cytotoxic; AID 686971; HT-1080 IDH1 knockdown viability, ATP luminescence, 48 h;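 further: potency means the concentration at half of the fitted maximal effect; 0% = DMSO wells and -100% = cell-free medium wells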
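Viability of IDH1-knockdown HT-1080 fibrosarcoma cells was assessed by CellTiter-Glo after 48 h at 37 °C with titrated compound; concentration-effect curves were classified by fit quality and response size.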
* hit, by the source's call; u = inconclusive; x = not tested or not shown. Unless noted, the call rests on the fitted dose curve; in most records, active means well fitted curve in the direction sought with a large enough effect; inconclusive means small, poorly fitted or top-dose-only effect, or another doubt; inactive means no such curve, though single readings can be large; an effect the other way counts as inactive or inconclusive. Unless noted, on the % scale 0 is the no-effect control and ±100 the full control effect.

SMILES | DT40 TDP1 CPT | DT40 TDP1 no CPT | IL-1B inflam inh | HT1080NT lethal | HT1080 IDH1KD tx
CCOC(=O)c1sc2nc3n(c(=O)c2c1C)CCCCC3 | 4% | u | -1 | 1% | -13%
CC(=O)Nc1ccc(NC(=O)C2Cc3c(-c4cccc(F)c4)ccnc3O2)cc1 (stereo not given) | -4% | -24% | 0 | -4% | -3%
COc1ccc([C@@H]2CC(=O)[C@@H]3CN(S(=O)(=O)c4ccc(C)cc4)[C@H](c4ccccc4)C[C@@H]3N2S(=O)(=O)c2ccccc2)cc1 | -16% | -7% | 12 | 13% | 11%
CC(=O)Nc1cccc(-c2cn3ccc(C)cc3n2)c1 | -16% | -8% | -7 | -6% | -4%
Cc1ccc(C)c(NC(=O)CC2NCCNC2=O)c1 (stereo not given) | -4% | 6% | x | x | x
Cc1ccc(-n2nnnc2-c2ccccc2Br)cc1 | -12% | -24% | -5 | 5% | -9%
COc1ccc(/C=N/NC(=O)OC(C)(C)C)cc1OC | 2% | -4% | 10 | 1% | 1%
CC(C)n1ncc2c(C(=O)Nc3cccc(C#N)c3)cc(C3CC3)nc21 | u | u | -58* | -24% | u
COc1cc(OC)c(C2=NOC(C(=O)NCc3cccnc3)C2)cc1Cl (stereo not given) | u | 15µM* | 29 | u | u
C/C(=N\NC(=S)NC1CCCCC1)c1cccc(Br)c1 | u | 16µM* | -2 | 20% | 18%
COc1cc(C(=O)Nc2ccc(NC(=O)c3ccccc3Cl)nc2)cc(OC)c1OC | u | u | -15 | -13% | -20%
C[C@]12C(=O)N(c3ccccc3)C(=O)N1[C@@H]1c3ccccc3OC[C@@H]1[C@H]2c1ccccc1 | 15µM* | 16µM* | -4 | 24% | -7%
CCCCC(=O)NC(=S)Nc1cccc(NC(=O)CC)c1 | -17% | -21% | -14 | -10% | -7%
CCOC(=O)C(C)Sc1nc(-c2ccccn2)ncc1OC (stereo not given) | 2.9µM* | 5.8µM* | 73 | -12% | -1%
COc1ccc(-c2csc(NC(=O)CN3C(=O)C4CC=CCC4C3=O)n2)cc1 (stereo not given) | u | u | -1 | -21% | -30%
COc1ccc(CN(C(=O)c2nsc(Cl)c2Cl)C(C(=O)NC2CCCCC2)c2ccc(OC)cc2)cc1 (stereo not given) | 5.8µM* | 23µM* | -21 | u | u
Cc1ccccc1C(=O)Nc1ccc(N(C)C)c2ccccc12 | u | 3.7µM* | -12 | -8% | -4%
CCC1CN(C(=O)NCc2ccccc2)c2cc(C)ccc2O1 (stereo not given) | u | u | -10 | 0% | 1%
NS(=O)(=O)c1ccc(NC(=O)C2CCCN(S(=O)(=O)c3ccc(F)cc3)C2)cc1 (stereo not given) | -11% | u | 16 | 8% | 1%
CC(=NNC(=S)N1CCN(c2ccccn2)CC1)c1nccs1 | 0.015µM* | 0.016µM* | 0 | -19% | u
Cc1ccc(Cl)cc1N1CCN(C(=O)CCCCCn2c(=O)[nH]c3ccccc3c2=O)CC1 | 0.73µM* | 0.65µM* | x | x | x
COC(=O)c1ccc([C@@H]2C[C@H]3CN(Cc4cccnc4)C(=O)[C@]34CCCN24)cc1 | 11% | -24% | 0 | 9% | 5%
N#CC1=C(N)OC2=C(CCc3ccccc32)C1c1ccccc1Cl (stereo not given) | 4.6µM* | 4.6µM* | -73* | 7.3µM* | 4.6µM*
